We go through 18 molecules from PMC5540273 (PLoS ONE, 2017).

Some test systems named below: ANKK1; AURKA; AURKB; AURKC; AXL; BLK.
Holding throughout (conditions): concentration: 1 μM, replicates: in singlicate; n = 1
A further test has as its system T1, ARK5.
T1 construct: gene NUAK1

Another test has as its system T2, ASK1.
T2 construct: gene MAP3K5

For a further test, the system named is T3, ASK2.
T3 construct: gene MAP3K6

The next test concerns T4, BIKE.
T4 construct: gene BMP2K
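Note: KINOMEscan kinase panel screen.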

On to `O=C(Nc1n[nH]c2cc(-c3cccc(F)c3F)ccc12)C1CC1` [SB-733894], for which the “%Inh” value is on record as 0% with ANKK1; 0% in the test on ARK5; 0% in the test on ASK1; 5% in the test with ASK2; 23% in the test on AURKA; 25% in the test on AURKB. Besides, the “%Inh” value in the test on AURKC was 54%; in the test on AXL it was 0%; in the test on BIKE, 21%; in the test with BLK, 0%.
In the case of `O=C(Nc1ccccc1)Nc1cccc(Oc2ccc3nccn3n2)c1`, the “%Inh” value is 0% with ANKK1; 0% in the test with ARK5; 0% with ASK1; 0% with ASK2; 0% in the test on AURKA; 8% in the test with AURKB. For the same molecule, the “%Inh” value is recorded as 26% in the test with AURKC, 7% in the test with AXL, 0% with BIKE and 0% with BLK.
Consider `CC(C)(C)c1ccc(C(=O)Nc2cn3cc(-c4cccnc4)ccc3n2)cc1`, for which the “%Inh” value with ANKK1 came to 11%; in the test with ARK5, 14%; in the test on ASK1, 94.9%; in the test on ASK2, 0%; in the test on AURKA, 0%; in the test on AURKB, 34%. Also, the “%Inh” value is given as 19% in the test with AURKC, 25% in the test with AXL, 8% with BIKE and 8% with BLK.
Turning to `Cc1cccc(-c2nc(Nc3ccncc3)c3ccccc3n2)n1` [GW855857], the “%Inh” value is recorded as 0% in the test with ANKK1; 0% in the test on ARK5; 0% in the test on ASK1; 0% in the test with ASK2; 0% with AURKA; 10% with AURKB. In addition, the “%Inh” value with AURKC came out at 0%; with AXL it was 7%; in the test on BIKE, 1%; in the test with BLK, 1%.
As for `Cc1cc(N2Cc3ccccc3C2)nc(Nc2ccc(S(=O)(=O)N3CCOCC3)cc2)n1.Cl` [GSK1669917], the “%Inh” value in the test on ANKK1 was 24%; in the test with ARK5, 0%; in the test with ASK1, 0%; with ASK2, 0%; in the test with AURKA, 0%; in the test on AURKB, 0%. Besides, the “%Inh” value in the test with AURKC was determined as 0%; in the test with AXL it was 0%; with BIKE, 9%; with BLK, 16%.
Consider `CCCc1ccc(S(=O)(=O)NC2CCN(c3ccnc(Nc4ccc(F)cc4)n3)C2)cc1` (stereo not drawn) [GSK1379715], for which the “%Inh” value in the test with ANKK1 is 0%; in the test with ARK5, 0%; in the test with ASK1 it was 2%; in the test on ASK2 it was 0%; with AURKA, 0%; in the test with AURKB it was 29%. In addition, the “%Inh” value with AURKC came to 5%; in the test on AXL, 12%; in the test on BIKE it was 0%; in the test on BLK, 0%.
Turning to `Cc1cccc(-c2nc(C)cc(Nc3ccncc3)n2)n1` [GSK257997], the “%Inh” value stood at 0% in the test with ANKK1; 0% with ARK5; 0% in the test on ASK1; 0% with ASK2; 21% in the test on AURKA; 0% with AURKB. The “%Inh” value in the test with AURKC is recorded as 13%; in the test on AXL, 7%; in the test on BIKE it was 21%; with BLK, 32%.
`COc1ccc(CNC(=O)NC2CCN(c3ccnc(Nc4cc(OC)c(OC)c(OC)c4)n3)C2)cc1` (stereo not drawn) [GSK1379748]: the “%Inh” value in the test on ANKK1 is 33%; in the test with ARK5, 25%; in the test with ASK1, 0%; with ASK2, 12%; with AURKA, 79%; in the test on AURKB it was 84%. For the same molecule, the “%Inh” value with AURKC amounted to 60%; in the test with AXL it was 8%; in the test on BIKE it was 25%; in the test on BLK it was 0%.
In the case of `CC(C)(C)c1ccc(C(=O)Nc2cn3cc(Cl)ccc3n2)cc1`, the “%Inh” value with ANKK1 was found to be 0%; in the test on ARK5 it was 0%; with ASK1 it was 86%; in the test with ASK2, 0%; with AURKA, 0%; with AURKB, 64%. In addition, the “%Inh” value in the test with AURKC turned out to be 17%; in the test with AXL, 0%; in the test with BIKE, 0%; in the test with BLK it was 0%.
Turning to `Cc1cc(NCC(c2ccccc2)c2ccccc2)nc(NCc2ccc(C(F)(F)F)cc2)n1` [GW497681], the “%Inh” value came out at 9% in the test on ANKK1; 13% in the test with ARK5; 0% with ASK1; 0% with ASK2; 7% in the test on AURKA; 15% in the test on AURKB. Moreover, the “%Inh” value was found to be 8% in the test with AURKC, 0% with AXL, 0% in the test with BIKE and 25% with BLK.
Turning to `COc1ccc(C2=C(Nc3cccc(C(=O)O)c3)C(=O)NC2=O)cc1` [SB-390765], the “%Inh” value with ANKK1 is listed as 6%; with ARK5, 5%; with ASK1, 9%; in the test with ASK2, 21%; in the test with AURKA, 18%; with AURKB, 26%. The “%Inh” value came to 0% with AURKC, 19% in the test with AXL, 18% in the test with BIKE and 0% in the test with BLK.
With `COC(=O)c1c(-c2ccccc2)c2cc(C(=O)O)ccc2c(=O)n1Cc1ccccc1`, the “%Inh” value in the test with ANKK1 is given as 0%; in the test with ARK5, 5%; in the test on ASK1, 0%; in the test with ASK2, 0%; in the test on AURKA it was 0%; in the test with AURKB, 11%. In addition, the “%Inh” value with AURKC, with AXL, in the test with BIKE and with BLK was 0% throughout.
As for `O=C(Nc1ccc2c(c1)OCO2)NC1CCN(c2ccnc(Nc3ccc(F)cc3)n2)C1` (stereo not drawn) [GSK1379724], the “%Inh” value worked out at 0% in the test with ANKK1; 8% in the test with ARK5; 3% in the test on ASK1; 0% with ASK2; 0% in the test on AURKA; 99.4% in the test with AURKB. Also, the “%Inh” value came to 52% in the test with AURKC, 5% in the test with AXL, 27% in the test on BIKE and 19% in the test with BLK.
For `Cn1ccc2ncnc(Oc3ccc(Nc4nc5ccccc5[nH]4)cc3)c21`, the “%Inh” value was found to be 0% with ANKK1; 14% with ARK5; 0% in the test with ASK1; 0% in the test with ASK2; 0% in the test on AURKA; 95.2% with AURKB. Further, the “%Inh” value in the test on AURKC was 3%; with AXL it was 0%; in the test on BIKE, 0%; in the test on BLK it was 0%.
Regarding `Cl.O=C(Nc1cccc(-c2nn3ncccc3c2-c2ccnc(Nc3cccnc3)n2)c1)c1c(F)cccc1F` [GSK312879], the “%Inh” value amounted to 16% in the test on ANKK1; 0% with ARK5; 0% in the test with ASK1; 13% in the test with ASK2; 0% with AURKA; 24% in the test on AURKB. In addition, the “%Inh” value in the test with AURKC is given as 19%; in the test on AXL, 11%; in the test with BIKE, 31%; in the test on BLK, 2%.
As for `Cl.NC(=O)c1cccc(Nc2nccc(Nc3ccc(Oc4cccc(Cl)c4)c(Cl)c3)n2)c1` [GW659008], the “%Inh” value with ANKK1 amounted to 0%; in the test with ARK5 it was 0%; in the test on ASK1, 0%; in the test with ASK2, 0%; with AURKA, 6%; in the test with AURKB it was 49%. The “%Inh” value came out at 21% in the test on AURKC, 12% in the test with AXL, 33% in the test on BIKE and 84% in the test on BLK.
In the case of `Cc1cccc(-c2nc(-c3ccc(S(C)(=O)=O)cc3)sc2-c2ccnc(NCCc3ccccc3)c2)c1`, the “%Inh” value in the test with ANKK1 is 7%; in the test on ARK5 it was 11%; in the test on ASK1, 0%; in the test with ASK2, 0%; in the test on AURKA it was 0%; in the test with AURKB, 14%. Further, the “%Inh” value stood at 0% with AURKC, 0% in the test on AXL, 9% in the test with BIKE and 16% in the test with BLK.
As for `Cc1ccc(C(=O)Nc2ccc(Nc3ccnc4cc(-c5ccccn5)ccc34)cc2O)cc1.Cl` [GW440146], the “%Inh” value in the test on ANKK1 is recorded as 33%; in the test on ARK5 it was 0%; in the test on ASK1, 0%; with ASK2 it was 0%; in the test with AURKA it was 29%; in the test with AURKB, 80%. Moreover, the “%Inh” value turned out to be 90.1% in the test with AURKC, 0% in the test with AXL, 39% in the test with BIKE and 98.4% in the test on BLK.
